Five compounds from PubChem BioAssay (NCATS) can be followed below.

Test [1] can be described thus: Quantitative high throughput screen for delayed death inhibitors of the malarial parasite plastid, 96 hour incubation (AID 488745). Further: on the % scale 0 is the no-effect control and ±100 the full control effect; nearly all actives have a fitted effect of over 70% in size. Summed up:
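Luciferase-expressing P. falciparum in erythrocytes (2% hematocrit, 0.1% parasitemia) incubated with compound for 96 h at 37 C, 5% CO2, in RPMI 1640 with 0.5% Albumax. Growth inhibition read as decreased luminescence.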

The target of test [2] is M-phase phosphoprotein 8 (Homo sapiens) (UniProt Q99549). Kind of test: qHTS Validation Assay for Inhibitors for MPP8 Chromodomain Interactions with Methylated Histone Tails (AID 488949).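 Further: 50 nM MPP8 with 50 nM peptide preformed then compounds added for 30 min; AlphaScreen signal from MPP8 chromodomain bound to biotinylated H3K9me3 peptide; top concentration of the series differs between compounds; on the % scale 0 is the no-effect control and ±100 the full control effect; nearly all actives have a fitted effect of over 55% in size.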 Summed up: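 50 nM MPP8 + 50 nM b-H3K9me3 peptide, PBS pH 7.4/0.01% Tween-20, 30 min RT; + cpd 30 min RT; + AlphaScreen donor/Ni-chelate acceptor beads 10 ug/mL final, 30 min dark; luminescence read.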

Test [3] deals with Thyrotropin receptor (Homo sapiens) (UniProt P16473). Kind of test: qHTS Assay for Antagonists of the Thyroid Stimulating Hormone Receptor (AID 488980). Further: 0% is about no effect. Summed up:
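Readout is cAMP by HTRF competition between cellular cAMP and cAMP-d2 for a cryptate-labelled antibody. Antagonism was assessed in TSHR-transfected HEK293 cells stimulated with 4 nM TSH (EC80, final) in the presence of RO 20-1724.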
In general terms: qHTS replaces the single test concentration by a dilution series.

For test [4], the target named is Thyrotropin-releasing hormone receptor (Homo sapiens) (UniProt P34981). Kind of test: qHTS for Small Molecule Agonists and Allosteric Enhancers of Human TRH Receptor: Validation Screen for Agonists (AID 493127;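 active means calcium activation more than 3 SD above the typical response in the agonist read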; further: 0% is about no effect). As to conditions: TRH receptor agonist cell assay; at 2 µM; stronger effect = higher value. Summed up:
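TRHR cells loaded with fluo-8 calcium dye; FDSS kinetic fluorescence (Ex 480/Em 530) read at 1 s/cycle after 23 nL compound addition. Agonist-mode calcium response recorded before the 10 nM TRH (EC20) addition.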

For test [5], the target named is Galactokinase (Homo sapiens) (UniProt P51570). Kind of test: qHTS Validation Assay for Inhibitors of Human Galactokinase (GALK) (AID 493189). Further: 0% is about no effect. Summed up:
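5 nM GALK / 100 uM galactose / 35 uM ATP, 20 mM HEPES pH8.0, 5 mM MgCl2, 60 mM NaCl, 1 mM DTT, 0.01% BSA (final). RT 1 h; Kinase-Glo Plus luminescence.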

Test [6] can be described thus: Validation screen for small molecules that induce DNA re-replication in SW480 colon adenocarcinoma cells (AID 504364). Further: 0% is about no effect. An outline of the steps: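 SW480 cells (250/well) exposed 48 h at 37 C, 5% CO2, then Hoechst-stained 40 min. Nuclear DNA content imaged by fluorescence scanning (405 nm excitation, 500-530 nm emission); re-replication scored as increased nuclei with elevated intensity.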

Test [7] deals with Ubiquitin carboxyl-terminal hydrolase 1 (Homo sapiens) (UniProt O94782). Kind of test: Inhibitors of USP1/UAF1: Pilot qHTS (AID 504865).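 Further: rhodamine fluorescence freed from ubiquitin-rhodamine substrate followed over time; top concentration of the series differs between compounds; on the % scale 0 is the no-effect control and ±100 the full control effect; nearly all actives have a fitted effect of over 35% in size.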 Summed up: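 In 50mM HEPES pH 7.8 containing 0.5mM EDTA, 1mM TCEP, 0.1 mg/ml BSA and 0.01% Tween-20, 1nM USP1/UAF1 is exposed to compound for 15 min, then Ub-Rho (150nM final) is added and fluorescence is read over time.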
The target in test [8] is DNA dC->dU-editing enzyme APOBEC-3G (Homo sapiens) (UniProt Q9HC16). Kind of test: qHTS for inhibitors of Vif-A3G interactions: Validation (AID 588379). Further: 0% is about no effect. Summed up: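 HeLa cells stably expressing Vif and A3G-eYFP, 700 cells/well, incubated overnight at 37 deg C, then exposed to compound overnight at 37 deg C. Inhibition of Vif-mediated degradation read as increased yellow fluorescence (Ex 488/Em 500-530) by laser-scanning cytometry.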

In test [9] the test system is Zika virus NS2B-NS3 protease. Kind of test: Primary screen GU AMC qHTS for Zika virus inhibitors (AID 1347154).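 Further: 0% = no-inhibitor control and -100% = no-enzyme control; nearly all actives have a fitted effect of over 70% in size.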 An outline of the steps: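 Unlinked Zika NS2B hydrophilic domain/NS3 protease domain noncovalent complex (25 nM final) in 10 mM Tris-HCl pH 8.0, 0.01% Tween 20, with AMC peptide substrate. Fluorescence (ex 340, em 450 nm) change over 15 min, room temperature; percent inhibition fitted to 4-parameter Hill equation.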

A short description of test [10]: Primary qHTS for small molecule stabilizers of the endoplasmic reticulum resident proteome: Secreted ER Calcium Modulated Protein (SERCaMP) assay (AID 1508630). Further: on the % scale 0 is the no-effect control and ±100 the full control effect. Summed up: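 GLuc-SERCaMP-expressing SH-SY5Y cells, pretreated 16 h with compound, are challenged with thapsigargin to empty ER calcium stores; after 4 h, coelenterazine is added directly to the medium and luminescence is imaged.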

A short description of test [11]: Validation of Assay for Modulators of Lamin A Splicing (AID 1459; active means well fitted curve in the direction sought with a large enough effect in the signal ratio; the % refers to the signal ratio;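 further: cells exposed to compound for two days before reading; 0% is about no effect; ratio rise marks activators and ratio drop marks inhibitors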). Summed up: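 HeLa S3 lamin A-EGFP/DsRed2 stable clone, 600 cells/well, Opti-MEM 2% FBS; compounds by pin tool; 48 hrs, 37 °C/5% CO2; Acumen 488 nm scan, objects 10-100 um; GFP/RFP intensity ratio.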
Test [12] can be described thus: qHTS Assay for Lipid Storage Modulators (AID 1519; calls by dose curve; on activity change, negative = inhibition: on the % scale 0 is the no-effect control and ±100 the full control effect). As to conditions: Drosophila S3 cells, BODIPY lipid droplet/cell ratio, laser cytometry, cells loaded with oleic acid. An outline of the steps:
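Cells seeded at 5,000 per well were treated with compounds over a concentration series and loaded with oleic acid (400 uM, as added). Lipid droplet fluorescence (488 nm excitation, 500-530 nm channel) was read by laser-scanning cytometry and normalized to 20 uM Triacsin C.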

The target of test [13] is DNA repair nuclease/redox regulator APEX1 (Homo sapiens) (UniProt P27695). Kind of test: qHTS Validation Assay for Inhibitors of the Human Apurinic/apyrimidinic Endonuclease 1 (APE1) (AID 1705;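 further: TAMRA fluorescence gain over two minutes as APE1 cuts a quenched THF abasic duplex; on the % scale 0 is the no-effect control and ±100 the full control effect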). Summed up: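 qHTS, 1536-well. APE1 + cpd 15 min RT → 50 nM TAMRA/BHQ-2 THF-abasic dsDNA substrate → kinetic fluorescence, 3 reads/60 s; delta(read3−read1) = reaction progress. No-enzyme buffer = negative control.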

Test [14] can be described thus: Counterscreen for APE1 Inhibitors: Fluorescent Dye Displacement Validation Assay (AID 1707).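 Further: plate controls were ThO with dsDNA and no compound for no effect and ThO without dsDNA for full effect.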 An outline of the steps:
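Thiazole Orange (250 nM) bound to 50 nM TAMRA-labelled dsDNA with tetrahydrofuran abasic site; displacement by DNA-binding compounds lowers fluorescence. Buffer 50 mM Tris-HCl pH 7.5, 50 mM NaCl, 2 mM MgCl2, 0.01% Tween-20; endpoint read at 480/540 nm.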
A general note: Counterscreens check selectivity or assay interference.

In test [15] the target is Endonuclease 4 (Escherichia coli (strain K12)) (UniProt P0A6C1). Kind of test: Counterscreen for APE1 Inhibitors: qHTS Validation Assay for Inhibitors of Endonuclease IV (AID 1708). Further: on the % scale 0 is the no-effect control and ±100 the full control effect. Summed up: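 Concentration-response counterscreen run identically to the APE1 assay: 15 min room-temperature preincubation of 2 nM enzyme with compound, reaction started with 50 nM quenched abasic DNA, progress taken from kinetic fluorescence.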

A short description of test [16]: qHTS for differential inhibitors of proliferation of Plasmodium falciparum line 7G8 (AID 1815).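 Further: potency means the concentration at half of the fitted maximal effect; parasite growth measured after three days of incubation.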
Test [17] is described as follows: qHTS for differential inhibitors of proliferation of Plasmodium falciparum line GB4 (AID 1816).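 Further: potency means the concentration at half of the fitted maximal effect; parasite growth measured after 72 h incubation.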 Conditions: Potency: Plasmodium falciparum GB4 proliferation inhibition.
Test [18] in a line: qHTS for differential inhibitors of proliferation of Plasmodium falciparum line D10 (AID 1877).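 Further: potency means the concentration at half of the fitted maximal effect; parasites grown with compound for 72 h before DNA staining.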
The nature of test [19]: qHTS for differential inhibitors of proliferation of Plasmodium falciparum line W2 (AID 1883).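 Further: potency means the concentration at half of the fitted maximal effect; parasites grown with compound for 72 h before lysis and staining.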 As to conditions: Potency: Plasmodium falciparum W2 proliferation inhibition.
A short description of test [20]: qHTS for differential inhibitors of proliferation of Plasmodium falciparum line HB3 (AID 1886).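 Further: potency means the concentration at half of the fitted maximal effect; parasites grown with compound for 72 h before SYBR Green readout.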 Conditions: Potency: Plasmodium falciparum HB3 proliferation inhibition.
The target in test [21] is ATP-dependent DNA helicase Q1 (Homo sapiens) (UniProt P46063). Kind of test: qHTS Validation Assay for Inhibitors of RecQ-Like Dna Helicase 1 (RECQ1) (AID 2353).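 Further: plate controls were DMSO vehicle for no effect and enzyme-free control for full effect.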 Summed up:
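50 nM RECQ1T1 preincubated 15 min with compound in Tris pH 8.0 buffer with MgCl2, DTT, Tween-20 and 2.5 ug/ml poly(dI-dC); started with 200 nM TAMRA/BHQ-2 forked duplex and 2 mM ATP. Unwinding read as fluorescence (525/598 nm), two reads 2 h apart.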

Test [22] can be described thus: Validation screen for small molecules that induce DNA re-replication in MCF 10A normal breast cells (AID 463097). Further: 0% is about no effect; nearly all actives have a fitted effect of over 60% in size. Summed up: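 Image-based qHTS: normal breast cells are incubated with compound for 48 hr, stained with Hoechst, and scanned for total nuclear fluorescence. Compounds raising the fraction of nuclei with elevated DNA content count as re-replication inducers.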

In test [23] the target is Voltage-gated inwardly rectifying potassium channel KCNH2 (Homo sapiens) (UniProt Q12809). Kind of test: qHTS Assay for Small Molecule Inhibitors of the Human hERG Channel Activity (AID 588834).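 Further: top concentration of the series differs between compounds; on the % scale 0 is the no-effect control and ±100 the full control effect; lower thallium flux fluorescence means stronger hERG block; nearly all actives have a fitted effect of over 50% in size.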 An outline of the steps:
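hERG-BacMam U2OS, 2000 cells/well; 0.7X FluxOR loading 1 hr RT dark; cpd ~10 min 37 °C; stim buffer; FDSS fluorescence 2 min @ 1 s; AC50 Hill fit.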

Molecules are shown by their SMILES. Records with an inconclusive call do not appear. The source made the active and inactive calls. Unless noted, the call rests on the fitted dose curve; in most records, active means well fitted curve in the direction sought with a large enough effect; inconclusive means small, poorly fitted or top-dose-only effect, or another doubt; inactive means no such curve, though single readings can be large; an effect the other way counts as inactive or inconclusive.

M-phase phosphoprotein 8 (Homo sapiens), sequence (Q99549 whole entry, looked up): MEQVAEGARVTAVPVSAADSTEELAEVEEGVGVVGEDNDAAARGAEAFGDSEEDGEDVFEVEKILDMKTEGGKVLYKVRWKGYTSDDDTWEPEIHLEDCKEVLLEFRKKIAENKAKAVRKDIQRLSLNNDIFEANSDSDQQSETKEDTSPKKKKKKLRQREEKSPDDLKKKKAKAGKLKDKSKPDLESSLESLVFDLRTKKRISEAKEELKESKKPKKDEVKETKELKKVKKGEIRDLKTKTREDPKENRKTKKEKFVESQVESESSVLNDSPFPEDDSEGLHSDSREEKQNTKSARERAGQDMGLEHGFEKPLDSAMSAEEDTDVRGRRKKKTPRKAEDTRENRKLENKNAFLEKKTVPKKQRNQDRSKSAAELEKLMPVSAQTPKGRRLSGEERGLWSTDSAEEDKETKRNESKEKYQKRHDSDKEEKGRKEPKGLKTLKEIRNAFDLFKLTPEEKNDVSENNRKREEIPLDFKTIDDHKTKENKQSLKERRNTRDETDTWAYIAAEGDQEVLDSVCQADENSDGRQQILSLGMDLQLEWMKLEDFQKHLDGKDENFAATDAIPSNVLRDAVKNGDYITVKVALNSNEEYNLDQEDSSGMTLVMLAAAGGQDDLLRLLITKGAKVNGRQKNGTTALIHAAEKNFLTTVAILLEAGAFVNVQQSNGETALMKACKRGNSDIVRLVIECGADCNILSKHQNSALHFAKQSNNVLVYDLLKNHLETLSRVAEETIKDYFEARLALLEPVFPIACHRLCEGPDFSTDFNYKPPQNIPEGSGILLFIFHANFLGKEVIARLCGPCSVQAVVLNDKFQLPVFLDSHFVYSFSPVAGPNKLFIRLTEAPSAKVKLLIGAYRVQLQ
Galactokinase (Homo sapiens), sequence (P51570 whole entry, looked up): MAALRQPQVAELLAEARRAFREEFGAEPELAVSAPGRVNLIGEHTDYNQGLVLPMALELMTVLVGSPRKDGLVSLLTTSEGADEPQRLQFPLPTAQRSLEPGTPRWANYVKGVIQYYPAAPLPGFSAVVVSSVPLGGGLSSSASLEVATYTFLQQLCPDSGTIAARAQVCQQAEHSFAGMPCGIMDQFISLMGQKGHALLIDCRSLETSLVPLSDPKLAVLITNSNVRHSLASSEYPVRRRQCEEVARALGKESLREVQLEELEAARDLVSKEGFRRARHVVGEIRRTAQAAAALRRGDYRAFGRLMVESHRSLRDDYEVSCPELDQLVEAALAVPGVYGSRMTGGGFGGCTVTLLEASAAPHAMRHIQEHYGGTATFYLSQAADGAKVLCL
ATP-dependent DNA helicase Q1 (Homo sapiens), sequence (P46063 whole entry, looked up): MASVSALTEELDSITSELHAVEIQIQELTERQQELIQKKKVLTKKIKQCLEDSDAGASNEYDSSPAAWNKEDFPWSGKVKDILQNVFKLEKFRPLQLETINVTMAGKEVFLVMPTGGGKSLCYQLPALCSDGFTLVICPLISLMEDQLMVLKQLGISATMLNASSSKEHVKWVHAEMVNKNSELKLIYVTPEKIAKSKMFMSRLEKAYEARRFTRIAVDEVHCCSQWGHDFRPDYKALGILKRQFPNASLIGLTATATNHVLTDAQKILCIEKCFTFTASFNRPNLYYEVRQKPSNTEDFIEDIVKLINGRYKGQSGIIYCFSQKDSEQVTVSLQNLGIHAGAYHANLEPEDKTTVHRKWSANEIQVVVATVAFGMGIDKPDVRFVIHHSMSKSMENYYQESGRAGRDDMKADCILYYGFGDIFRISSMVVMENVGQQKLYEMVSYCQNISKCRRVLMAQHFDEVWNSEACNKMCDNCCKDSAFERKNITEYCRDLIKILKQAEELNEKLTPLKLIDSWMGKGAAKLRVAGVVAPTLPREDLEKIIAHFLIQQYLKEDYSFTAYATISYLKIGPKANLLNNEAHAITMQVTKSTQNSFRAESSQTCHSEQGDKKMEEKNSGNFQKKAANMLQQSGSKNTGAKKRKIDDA
DNA dC->dU-editing enzyme APOBEC-3G (Homo sapiens), sequence (Q9HC16 whole entry, looked up): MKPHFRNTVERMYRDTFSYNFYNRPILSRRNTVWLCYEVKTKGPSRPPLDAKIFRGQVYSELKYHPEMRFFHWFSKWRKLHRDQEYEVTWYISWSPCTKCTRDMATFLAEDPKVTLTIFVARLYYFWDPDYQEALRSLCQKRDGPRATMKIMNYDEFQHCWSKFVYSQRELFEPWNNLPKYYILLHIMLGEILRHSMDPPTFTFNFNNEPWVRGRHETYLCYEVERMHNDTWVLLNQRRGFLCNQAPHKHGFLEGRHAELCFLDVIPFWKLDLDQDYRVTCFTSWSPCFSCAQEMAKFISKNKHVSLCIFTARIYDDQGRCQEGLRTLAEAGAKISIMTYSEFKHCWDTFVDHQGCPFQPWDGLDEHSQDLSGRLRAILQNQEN
Ubiquitin carboxyl-terminal hydrolase 1 (Homo sapiens), sequence (O94782 whole entry, looked up): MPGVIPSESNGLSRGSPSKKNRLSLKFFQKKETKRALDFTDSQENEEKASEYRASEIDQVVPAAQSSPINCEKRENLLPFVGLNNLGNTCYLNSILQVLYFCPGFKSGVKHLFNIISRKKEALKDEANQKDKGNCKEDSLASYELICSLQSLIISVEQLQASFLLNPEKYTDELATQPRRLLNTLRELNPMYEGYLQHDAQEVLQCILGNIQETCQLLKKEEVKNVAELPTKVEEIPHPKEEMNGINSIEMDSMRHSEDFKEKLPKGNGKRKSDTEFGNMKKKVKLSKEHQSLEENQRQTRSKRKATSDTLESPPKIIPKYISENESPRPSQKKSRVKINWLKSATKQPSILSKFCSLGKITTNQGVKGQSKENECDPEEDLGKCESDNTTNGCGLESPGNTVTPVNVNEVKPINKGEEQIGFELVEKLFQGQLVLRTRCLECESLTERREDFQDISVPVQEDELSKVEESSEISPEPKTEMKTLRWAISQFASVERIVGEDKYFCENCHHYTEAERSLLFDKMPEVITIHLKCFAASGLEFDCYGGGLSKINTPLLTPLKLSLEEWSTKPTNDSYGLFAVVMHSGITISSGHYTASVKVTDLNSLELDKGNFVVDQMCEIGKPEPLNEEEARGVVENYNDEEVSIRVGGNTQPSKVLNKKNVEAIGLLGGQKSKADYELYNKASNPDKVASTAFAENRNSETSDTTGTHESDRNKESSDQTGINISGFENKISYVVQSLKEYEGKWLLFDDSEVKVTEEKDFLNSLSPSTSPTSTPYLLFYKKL
Voltage-gated inwardly rectifying potassium channel KCNH2 (Homo sapiens), sequence (Q12809 whole entry, looked up): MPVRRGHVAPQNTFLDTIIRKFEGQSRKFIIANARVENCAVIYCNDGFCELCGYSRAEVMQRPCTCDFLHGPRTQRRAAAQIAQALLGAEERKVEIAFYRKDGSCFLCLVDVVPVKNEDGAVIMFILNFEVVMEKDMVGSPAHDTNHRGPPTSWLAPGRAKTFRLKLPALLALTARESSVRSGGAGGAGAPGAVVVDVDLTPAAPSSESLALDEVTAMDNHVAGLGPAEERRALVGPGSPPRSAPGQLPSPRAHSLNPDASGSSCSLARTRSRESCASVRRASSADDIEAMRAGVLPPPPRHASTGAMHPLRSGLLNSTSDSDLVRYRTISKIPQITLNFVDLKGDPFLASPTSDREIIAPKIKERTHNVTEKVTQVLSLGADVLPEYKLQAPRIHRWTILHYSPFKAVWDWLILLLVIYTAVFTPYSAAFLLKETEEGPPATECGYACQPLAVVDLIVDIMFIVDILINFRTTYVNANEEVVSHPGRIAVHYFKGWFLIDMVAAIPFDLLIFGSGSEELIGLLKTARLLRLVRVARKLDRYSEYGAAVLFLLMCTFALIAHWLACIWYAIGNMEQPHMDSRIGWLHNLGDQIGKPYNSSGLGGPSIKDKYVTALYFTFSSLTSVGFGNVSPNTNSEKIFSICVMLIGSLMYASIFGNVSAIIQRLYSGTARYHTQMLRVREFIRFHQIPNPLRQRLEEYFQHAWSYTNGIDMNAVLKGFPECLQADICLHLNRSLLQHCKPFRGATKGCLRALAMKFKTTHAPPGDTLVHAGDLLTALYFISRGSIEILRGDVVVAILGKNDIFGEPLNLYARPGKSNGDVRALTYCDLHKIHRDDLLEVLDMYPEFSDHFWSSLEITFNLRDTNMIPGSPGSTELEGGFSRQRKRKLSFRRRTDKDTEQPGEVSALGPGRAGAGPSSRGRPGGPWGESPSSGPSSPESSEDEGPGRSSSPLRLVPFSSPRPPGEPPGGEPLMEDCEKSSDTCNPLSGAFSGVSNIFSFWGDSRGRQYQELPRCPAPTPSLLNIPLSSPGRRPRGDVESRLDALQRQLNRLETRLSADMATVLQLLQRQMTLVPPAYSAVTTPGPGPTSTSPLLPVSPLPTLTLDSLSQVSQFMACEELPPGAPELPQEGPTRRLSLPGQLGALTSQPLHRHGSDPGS
DNA repair nuclease/redox regulator APEX1 (Homo sapiens), sequence (P27695 whole entry, looked up): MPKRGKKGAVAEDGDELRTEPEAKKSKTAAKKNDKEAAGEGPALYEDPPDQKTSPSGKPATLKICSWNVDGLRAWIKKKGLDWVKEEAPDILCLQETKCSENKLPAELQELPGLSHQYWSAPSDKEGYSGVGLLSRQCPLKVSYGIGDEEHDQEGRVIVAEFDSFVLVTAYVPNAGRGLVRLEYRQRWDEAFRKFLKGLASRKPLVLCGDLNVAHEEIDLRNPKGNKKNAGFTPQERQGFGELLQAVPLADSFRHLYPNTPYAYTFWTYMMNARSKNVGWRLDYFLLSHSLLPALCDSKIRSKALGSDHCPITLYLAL
Thyrotropin-releasing hormone receptor (Homo sapiens), sequence (P34981 whole entry, looked up): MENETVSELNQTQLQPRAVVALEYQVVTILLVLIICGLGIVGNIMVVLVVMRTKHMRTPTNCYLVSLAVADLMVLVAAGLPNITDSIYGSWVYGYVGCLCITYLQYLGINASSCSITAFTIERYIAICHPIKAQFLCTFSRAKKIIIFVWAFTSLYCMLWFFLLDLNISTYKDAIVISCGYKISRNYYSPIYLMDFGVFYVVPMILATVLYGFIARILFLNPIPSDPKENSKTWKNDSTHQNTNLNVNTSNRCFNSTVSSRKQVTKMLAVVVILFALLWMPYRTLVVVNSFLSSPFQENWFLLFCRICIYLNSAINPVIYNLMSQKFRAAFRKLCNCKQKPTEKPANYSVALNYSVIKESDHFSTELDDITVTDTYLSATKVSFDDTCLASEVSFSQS

In the case of `NCCCCCCNS(=O)(=O)c1cccc2c(Cl)cccc12`, the Potency entry in test [1], in [2], in test [7], in test [8], in test [9] and in test [10] was “inactive” in each case. Further, the outcome in test [3], in test [5] and in test [6] was inactive. Further, the activation in test [4] is 2.44% (inactive).

As to `Cc1ccc(CC2(O)CCN(CCOc3ccc(O)cc3)CC2)cc1`, the Potency entry in test [9] was “inactive”.

For `O=C(O)c1cc(N(Cc2ccccc2O)Cc2cc(O)ccc2O)ccc1O`, in test [9], the Potency result was “inactive”.

Take `CCCCCCCCCCCCCCCCOCC(CO)OC(C)=O` (stereo not drawn): in [9], the activity change, negative = inhibition was 15.1% [at 6.83 µM] (inactive).

Consider `C/C=C1\C(=O)CC2C3CCC4=CC(=O)CC[C@]4(C)C3CC[C@]12C` (stereo partly drawn), for which the compound was classed as inactive in [11], in [5] and in test [6]. Also, in [12] (at 57.5 µM (top of the series)), the activity change, negative = inhibition was 1.38% (inactive). Moreover, the max response in test [12] (measured here: cell count channel max response) was found to be 72.1%; in test [12] (measured here: lipid channel max response), 74.6%. In addition, the Potency result in [13], in test [14], in test [15], in [21], in [22] and in test [1] was “inactive” in each case. The Potency entry in test [2], in [23] and in test [9] was “inactive” throughout. The Potency in test [16] was 11.2 µM (active); in test [17] it was 14.1 µM (active); in test [18] it was 10 µM (active); in test [19], 7.08 µM (active); in test [20], 11.2 µM (active).
